# Test results from PubChem BioAssay (NCATS).
# Results filed as inconclusive are left out. Values without a mark were called inactive. Active and inactive are the calls of the source. The call rests on the fitted dose curve; in most records, active means well fitted inhibition curve with a large enough effect; inconclusive means small, poorly fitted or top-dose-only effect; inactive means flat fitted curve, though single readings scatter.
# Key:
# TAB165 = assay: qHTS profiling for inhibitors of Plasmodium falciparum proliferation (AID 504749); further: potency means the concentration at half of the fitted maximal effect; settings: P. falciparum in erythrocytes, SYBR Green DNA, 72 h; series mostly up to 28.7 µM
# Procedure, shortened: (§1)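 Readout was DNA-dye fluorescence from lysed cultures, ex 485/em 535 nm. Parasitized red cells had grown 72 h with compound; data scaled between 0.29 uM artemisinin and DMSO wells and corrected using vehicle-only plates.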
# W2 = assay: as above; settings: P. falciparum in erythrocytes, SYBR Green DNA, 72 h; series mostly up to 28.7 µM
# Procedure, shortened: as §1
# CRL-7250 = normal cell line; assay: Cytotoxic Profiling of Annotated Libraries Using Quantitative High-Throughput Screening (AID 1296008); settings: Five cell lines viability, CellTiter-Glo ATP luminescence, 48-72 h; max response: active compounds read low; further: potency means the concentration at half of the fitted maximal effect; on max response: on the % scale 0 is the no-effect control and ±100 the full control effect
# Procedure, shortened: (§2)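 Cells exposed to compounds for 48 or 72 hr at 37 degrees Celsius. Viability read as ATP-coupled luminescence with CellTiter-Glo after 10 min at room temperature.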
# HEK293 = assay: as above; settings: Five cell lines viability, CellTiter-Glo ATP luminescence, 48-72 h; max response: active compounds read low
# Procedure, shortened: as §2
# HaCat [1] = assay: as above; settings: Five cell lines viability, CellTiter-Glo ATP luminescence, 48-72 h; max response: active compounds read low
# Procedure, shortened: as §2
# KB-3-1 = assay: as above; settings: Five cell lines viability, CellTiter-Glo ATP luminescence, 48-72 h; max response: active compounds read low
# Procedure, shortened: as §2
# NIH3T3 = assay: as above; settings: Five cell lines viability, CellTiter-Glo ATP luminescence, 48-72 h; max response: active compounds read low
# Procedure, shortened: as §2
# MCC-13 = assay: qHTS assay to identify novel small-molecules to repurpose for Merkel cell carcinoma treatment (AID 1296009); settings: MCC and control cell lines, CellTiter-Glo viability, 72 h; series mostly up to 46 µM; on activity change, negative = cytotoxicity: on the % scale 0 is the no-effect control and ±100 the full control effect
# Procedure, shortened: (§3)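 Cells were incubated with compound for 72 hr at 37 degree celsius before CellTiter-Glo addition. Luminescence was normalized with no-cell wells as full cytotoxicity and DMSO as baseline.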
# HACAT [2] = assay: as above; settings: MCC and control cell lines, CellTiter-Glo viability, 72 h; at 44.8 µM (top of the series) unless noted
# Procedure, shortened: as §3
# HEK293T = assay: as above; settings: MCC and control cell lines, CellTiter-Glo viability, 72 h; at 44.8 µM (top of the series) unless noted
# Procedure, shortened: as §3
# Further: nearly all actives have a fitted effect of over 60% in size.
structure (smiles),measurement,setting,value
O=C(O)CCCCCCCC(=O)O,Potency,TAB165,inactive
same,Potency,W2,inactive
same,max response,CRL-7250,-17.5%
same,max response,HEK293,3%
same,max response,HaCat [1],2.4%
same,max response,KB-3-1,-3.68%
same,outcome,NIH3T3,inactive
same,Potency,MCC-13,inactive
NC(N)=N/N=C/c1c(Cl)cccc1Cl,Potency,W2,12 µM (active)
same,max response,CRL-7250,3.75%
same,Potency,HEK293,18.8 µM (active)
same,max response,HaCat [1],-6.3%
same,max response,KB-3-1,0.665%
same,max response,NIH3T3,3.93%
same,Potency,MCC-13,inactive
CC(C)[N+](C)(CCOC(=O)C1c2ccccc2Oc2ccccc21)C(C)C,max response,CRL-7250,-3.69%
same,max response,HEK293,-1.62%
same,max response,HaCat [1],-8.6%
same,outcome,NIH3T3,inactive
same,Potency,MCC-13,inactive
CO[C@@]1(NC(=O)CSCC#N)C(=O)N2C(C(=O)O)=C(CSc3nnnn3C)CS[C@@H]21,max response,CRL-7250,2.03%
same,max response,HEK293,-2.42%
same,outcome,HaCat [1],inactive
same,max response,NIH3T3,-0.696%
same,outcome,HACAT [2],inactive
same,Potency,MCC-13,inactive
CC(=O)OC(C)C[N+](C)(C)C (configuration not stated),max response,CRL-7250,1.65%
same,max response,HEK293,3.97%
same,outcome,HaCat [1],inactive
same,max response,NIH3T3,2.06%
same,outcome,HACAT [2],inactive
same,Potency,MCC-13,inactive
NC(=O)c1ncn([C@@H]2O[C@H](CO)[C@@H](O)[C@H]2O)c1O,Potency,TAB165,inactive
same,Potency,W2,inactive
same,max response,CRL-7250,-24.9%
same,max response,HEK293,3.19%
same,outcome,HaCat [1],inactive
same,max response,NIH3T3,-1.25%
same,outcome,HACAT [2],inactive
same,Potency,MCC-13,inactive
Cc1ccc(/C(=C\CN2CCCC2)c2ccccn2)cc1,max response,CRL-7250,0.263%
same,max response,HEK293,-16.2%
same,max response,HaCat [1],-3.07%
same,max response,NIH3T3,1.95%
same,Potency,MCC-13,inactive
CCN(CC)CC(=O)Nc1c(C)cccc1C,Potency,TAB165,inactive
same,Potency,W2,inactive
same,max response,CRL-7250,-12.2%
same,max response,HEK293,-14.5%
same,max response,HaCat [1],-2.67%
same,outcome,NIH3T3,inactive
same,Potency,MCC-13,inactive
N[C@@H](COP(=O)(O)O)C(=O)O,outcome,CRL-7250,inactive
same,max response,HEK293,-2.26%
same,max response,KB-3-1,-0.563%
same,max response,NIH3T3,-2.11%
same,Potency,MCC-13,inactive
CN=C(NC#N)NCCSCc1nc[nH]c1C,Potency,TAB165,inactive
same,Potency,W2,inactive
same,outcome,CRL-7250,inactive
same,outcome,HEK293,inactive
same,outcome,HaCat [1],inactive
same,max response,NIH3T3,-0.832%
same,outcome,HACAT [2],inactive
same,outcome,HEK293T,inactive
same,Potency,MCC-13,inactive
COc1cc(Cc2cnc(N)nc2N)cc(OC)c1OC,outcome,CRL-7250,inactive
same,outcome,HEK293,inactive
same,outcome,HaCat [1],inactive
same,max response,NIH3T3,-0.336%
same,outcome,HACAT [2],inactive
same,outcome,HEK293T,inactive
same,Potency,MCC-13,inactive
COc1cc(C(=O)OCCCN2CCCN(CCCOC(=O)c3cc(OC)c(OC)c(OC)c3)CC2)cc(OC)c1OC,Potency,TAB165,8.91 µM (active)
same,Potency,W2,3.01 µM (active)
same,max response,CRL-7250,-12.1%
same,Potency,HEK293,21.1 µM (active)
same,max response,HaCat [1],3.13%
same,max response,NIH3T3,-3.19%
same,Potency,MCC-13,inactive
O=C(O)CP(=O)(O)O,Potency,TAB165,inactive
same,max response,CRL-7250,-7.2%
same,outcome,HEK293,inactive
same,max response,KB-3-1,0.355%
same,outcome,NIH3T3,inactive
same,outcome,HEK293T,inactive
same,Potency,MCC-13,inactive
NC(N)=NC(=O)Cc1c(Cl)cccc1Cl,Potency,W2,6.75 µM (active)
same,max response,CRL-7250,-2.41%
same,Potency,HEK293,8.41 µM (active)
same,max response,HaCat [1],-14.8%
same,max response,NIH3T3,3.43%
same,Potency,MCC-13,inactive
CCn1cc(C(=O)O)c(=O)c2cc3c(cc21)OCO3,Potency,TAB165,inactive
same,Potency,W2,inactive
same,max response,CRL-7250,-16.9%
same,max response,HEK293,-14.3%
same,max response,HaCat [1],-9.91%
same,max response,KB-3-1,-12.7%
same,max response,NIH3T3,-23.3%
same,Potency,MCC-13,inactive
CC(=O)Nc1nnc(S(N)(=O)=O)s1,Potency,TAB165,inactive
same,Potency,W2,inactive
same,outcome,CRL-7250,inactive
same,max response,HEK293,3.96%
same,max response,HaCat [1],4.4%
same,max response,KB-3-1,1.55%
same,outcome,NIH3T3,inactive
same,Potency,MCC-13,inactive
C[C@@H](O)[C@H]1C(=O)N2C(C(=O)O)=C(SCCN=CN)C[C@H]12,max response,CRL-7250,-15.5%
same,max response,HEK293,-4.83%
same,max response,KB-3-1,-8.98%
same,max response,NIH3T3,-19.7%
same,Potency,MCC-13,inactive
CC(C)(C)NCC(O)c1cc(O)cc(O)c1 (configuration not stated),max response,CRL-7250,-15.1%
same,max response,HEK293,-2.84%
same,max response,HaCat [1],4.23%
same,max response,NIH3T3,3.49%
same,Potency,MCC-13,inactive
O=C(O)CN(CCN(CC(=O)O)CC(=O)O)CCN(CC(=O)O)CC(=O)O,Potency,TAB165,inactive
same,Potency,W2,inactive
same,max response,CRL-7250,-4.18%
same,outcome,HEK293,inactive
same,max response,HaCat [1],-15.5%
same,max response,KB-3-1,28.9%
same,outcome,HEK293T,inactive [at 17.4 µM]
same,Potency,MCC-13,inactive
Cc1nc2c([nH]1)c(=O)n(C)c(=O)n2Cc1ccco1,Potency,TAB165,inactive
same,Potency,W2,inactive
same,max response,CRL-7250,0.6%
same,max response,HEK293,4.2%
same,outcome,HaCat [1],inactive
same,max response,NIH3T3,-4.53%
same,outcome,HACAT [2],inactive
same,Potency,MCC-13,inactive
O=C(O)CN(CCOCCOCCN(CC(=O)O)CC(=O)O)CC(=O)O,Potency,TAB165,inactive
same,Potency,W2,inactive
same,outcome,CRL-7250,inactive
same,max response,HEK293,0.265%
same,max response,HaCat [1],4.17%
same,max response,KB-3-1,5.76%
same,max response,NIH3T3,-0.882%
same,"activity change, negative = cytotoxicity",MCC-13,-0.433% [at 0.597 µM]
CC(C)(Oc1ccc(CCNC(=O)c2ccc(Cl)cc2)cc1)C(=O)O,Potency,TAB165,inactive
same,Potency,W2,inactive
same,max response,CRL-7250,-10.1%
same,max response,HEK293,-102%
same,outcome,HaCat [1],inactive
same,outcome,NIH3T3,inactive
same,outcome,HACAT [2],inactive
same,Potency,MCC-13,inactive
COC(=O)[C@@H](N)Cc1ccc(O)c(O)c1,Potency,TAB165,inactive
same,max response,CRL-7250,0.35%
same,max response,HEK293,-4.7%
same,max response,HaCat [1],3.62%
same,max response,NIH3T3,-6.82%
same,Potency,MCC-13,inactive
